An excerpt weighted towards active compounds, which were near 18% of everything screened.
TDP1 inh = qHTS Assay for Inhibitors of Tyrosyl-DNA Phosphodiesterase (TDP1); Tyrosyl-DNA phosphodiesterase 1 (Homo sapiens), Q9NUW8; AID 485290, 2010; Potency, µM (doses to about 130 µM), hits mostly inhibitors; 350,000 compounds, 0.28% hits; recombinant TDP1, AlphaScreen DNA substrate cleavage; also: nearly all actives have a fitted effect of over 40% in size
Target sequence (Q9NUW8 whole entry, looked up): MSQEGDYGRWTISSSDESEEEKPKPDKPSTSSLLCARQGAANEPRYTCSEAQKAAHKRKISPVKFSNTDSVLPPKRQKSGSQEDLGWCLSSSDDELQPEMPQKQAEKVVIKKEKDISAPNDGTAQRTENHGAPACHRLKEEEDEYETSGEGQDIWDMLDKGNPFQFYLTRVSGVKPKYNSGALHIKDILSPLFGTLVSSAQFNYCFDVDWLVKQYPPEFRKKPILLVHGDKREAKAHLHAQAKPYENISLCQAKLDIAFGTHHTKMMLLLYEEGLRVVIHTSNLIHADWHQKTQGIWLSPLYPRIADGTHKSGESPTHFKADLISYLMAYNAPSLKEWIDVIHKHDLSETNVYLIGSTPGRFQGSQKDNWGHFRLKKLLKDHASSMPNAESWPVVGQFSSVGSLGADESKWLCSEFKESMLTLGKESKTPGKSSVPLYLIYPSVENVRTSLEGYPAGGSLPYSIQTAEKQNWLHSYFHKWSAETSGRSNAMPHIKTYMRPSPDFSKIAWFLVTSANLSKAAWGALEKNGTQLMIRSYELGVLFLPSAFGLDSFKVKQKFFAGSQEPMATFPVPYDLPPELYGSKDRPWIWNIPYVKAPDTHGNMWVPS
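Enzyme-compound mixtures sat 15 min at room temperature, followed by a 5 min reaction with 15 nM final substrate and 10 min with AlphaScreen beads. Recombinant human Tdp1 was used at 1 nM final.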
IL-1B inflam inh = qHTS for Inhibitors of Inflammasome Signaling: IL-1-beta AlphaLISA Primary Screen | THP-1 LPS/ATP IL-1B secretion, AlphaLISA, 16 h; stronger effect = lower value | activity change, % at 57.5 µM | 360,000 compounds, 4.7% hits | AID 743279, 2014; in the data active = activity change below about -50%; inconclusive = mostly about -30% to -49%
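THP-1 cells pretreated 1 hr with compounds (up to 57.5 uM final), then stimulated with LPS (250 ng/mL final) plus ATP (1.25 mM final); secreted IL-1B measured by AlphaLISA after 16 hr, decreased signal indicating inhibition.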
TDP1 cell CPT = qHTS for Inhibitors of human tyrosyl-DNA phosphodiesterase 1 (TDP1): qHTS in cells in presence of CPT | chicken DT40 Tdp1-/-;hTDP1 cells + 20 nM CPT, ATP luminescence, 48 h | Potency, µM (doses to about 46.2 µM), actives largely listed as inhibitors | 420,000 compounds, 12% hits; also: nearly all actives have a fitted effect of over 55% in size
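Chicken DT40 Tdp1-/- cells stably complemented with human TDP1 were seeded at 400 cells/well in medium containing 20 nM camptothecin, exposed to pin-transferred compounds, and grown at 37 °C for at least 48 hr. Viability was read as ATP luminescence.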
TGFb SMAD3 inh = qHTS for Inhibitors of TGF-b. 410,000 compounds, 1.2% hits. AID 588855, 2011. Potency, µM (highest dose often 46.1 µM), usual class: inhibitors. HepG2 CAGA-GFP TGF-b/SMAD3 reporter, GFP fluorescence, 18 h; TGF-beta stimulated, 500 pg/mL final; also: nearly all actives have a fitted effect of over 65% in size
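HEPG2 CAGA-GFP reporter cells (1000/well, DMEM with 1% FBS) received compounds, then recombinant TGF-beta at 500 pg/mL final for 18 hours at 37 degrees C. Per-cell GFP summed per well was normalised to unstimulated and stimulated DMSO controls before curve fitting.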
HepG2 tox = qHTS for Inhibitors of TGF-b: Cytotox Counterscreen; HepG2 CAGA-GFP viability, ATP luminescence, 18 h; Potency, µM (top dose mostly 46.1 µM), actives largely listed as cytotoxic; 410,000 compounds, 0.76% hits
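CellTiter-Glo luminescence gave cytotoxicity after 18 hours at 37 degrees C. The cells were HepG2 CAGA-GFP in 1% FBS DMEM, stimulated with 500 pg/mL TGF-beta after compound addition. %Activity was normalised to no-cell wells (complete cell-killing) and DMSO (no toxicity), and curves were fitted and classified.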
DT40 TDP1 no CPT = qHTS for Inhibitors of human tyrosyl-DNA phosphodiesterase 1 (TDP1): qHTS in cells in absence of CPT; DT40 Tdp1-/- hTDP1 cells, no CPT, ATP luminescence, 48 h; Potency, µM (titrated, usually from 46.2 µM), hits mostly inhibitors; 420,000 compounds, 15% hits; AID 686978, 2013; also: nearly all actives have a fitted effect of over 55% in size
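Growth kinetics read by CellTiter-Glo luminescence after ≥48 hr at 37 °C. Cells: DT40 Tdp1-/- stably carrying human TDP1, 400 per well, compound exposure in the absence of CPT (DMSO vehicle).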
Each line names hits and unclear results; the compound was inactive in the other large screens. Unless noted, calls follow the shape of the dose curve; as a rule, active = well fitted curve in the direction sought with a large enough effect; inconclusive = small, poorly fitted or top-dose-only effect, or another doubt; inactive = no such curve, though single readings can be large; an effect the other way counts as inactive or inconclusive.

CC(C)Cn1c([N+](=O)[O-])nc2c1c(=O)[nH]c(=O)n2C	IL-1B inflam inh -98, TDP1 cell CPT 3.3µM, TGFb SMAD3 inh inconclusive, HepG2 tox 11µM, DT40 TDP1 no CPT 4.6µM
COc1ccc(-c2csc3ncnc(N4CCN(S(=O)(=O)c5ccc(C(C)=O)cc5)CC4)c23)cc1	IL-1B inflam inh -74.2, TDP1 cell CPT inconclusive, DT40 TDP1 no CPT inconclusive (no result: TDP1 inh)
CC(C)(C)NS(=O)(=O)c1ccc(N2C(=O)c3ccccc3C2=O)cc1	none
N#CC1=C(Nc2ccccc2)SC=C(c2ccc(Cl)c(Cl)c2)N=C1N1CCOCC1	IL-1B inflam inh -80, TDP1 cell CPT 13µM, DT40 TDP1 no CPT inconclusive
Cc1ccc(Cn2cc(/C=N/Nc3ccc([N+](=O)[O-])cn3)c3ccccc32)cc1	TDP1 cell CPT inconclusive, TGFb SMAD3 inh 4.5µM, DT40 TDP1 no CPT 16µM
O=C(CSC1=NCCN1)Nc1cccc(C(F)(F)F)c1	IL-1B inflam inh -99, TDP1 cell CPT 21µM, DT40 TDP1 no CPT inconclusive
Cc1c2ccncc2cc2c1[nH]c1ccccc12	IL-1B inflam inh -96, TDP1 cell CPT 5.8µM, TGFb SMAD3 inh inconclusive, DT40 TDP1 no CPT 6.5µM (no result: TDP1 inh)
COc1ccc(CCN2C(=O)c3[nH]nc(-c4ccccc4O)c3C2c2ccc(OC)cc2)cc1 (stereo not drawn)	TDP1 cell CPT inconclusive, TGFb SMAD3 inh inconclusive, DT40 TDP1 no CPT inconclusive (no result: IL-1B inflam inh)
COc1ccccc1NC(=O)CSCc1cc(=O)c2cccc(Cl)c2[nH]1	none (no result: IL-1B inflam inh)
COc1ccc(NS(=O)(=O)c2ccc(I)cc2)cc1N1CCN(C)CC1	TDP1 cell CPT 27µM, DT40 TDP1 no CPT 30µM (no result: IL-1B inflam inh, TGFb SMAD3 inh, HepG2 tox)
Cc1cc(C)n(CCNC(=O)c2cc(COc3ccc4ncccc4c3)on2)n1	TDP1 cell CPT 21µM, DT40 TDP1 no CPT 21µM (no result: TDP1 inh)
COc1ccc(-c2nc3ccc(C)cn3c2CC(C)(C)C)cc1OC	TDP1 cell CPT 18.4µM, TGFb SMAD3 inh inconclusive, DT40 TDP1 no CPT 20.6µM (no result: TDP1 inh)
COc1ccc(S(=O)(=O)NC(C)C(=O)NCc2ccccn2)cc1Cl (stereo not drawn)	none
O=C(CNC(=O)c1cccc([N+](=O)[O-])c1)NC1CCCc2ccccc21 (stereo not drawn)	TDP1 cell CPT inconclusive, DT40 TDP1 no CPT inconclusive
Cc1cc(C)n(/N=C/c2ccc(C(C)C)cc2)c(=O)c1C#N	TDP1 cell CPT inconclusive, DT40 TDP1 no CPT 8.2µM
C/C(N)=C(/C#N)C(=O)CSc1nnc(SCc2ccc(Cl)cc2)s1	TDP1 cell CPT 13µM, DT40 TDP1 no CPT 16µM (no result: TDP1 inh)
COc1cccc(NS(=O)(=O)c2ccc3c(c2)CCCN3C(=O)C2CCC2)c1	TDP1 cell CPT 23µM, TGFb SMAD3 inh inconclusive, DT40 TDP1 no CPT inconclusive (no result: IL-1B inflam inh)
CN(C)c1cc(Nc2ccc(O)cc2)c([N+](=O)[O-])c2nonc12	none
COc1ccc(-c2csc(NC3CCCCC3)n2)c(OC)c1	TGFb SMAD3 inh inconclusive, DT40 TDP1 no CPT inconclusive
Cc1c(C(=O)N(C)C)sc2c1c(=O)n(-c1ccccc1C(F)(F)F)c(=O)n2Cc1ccccc1C#N	none (no result: IL-1B inflam inh)
Cc1cc(C)n(-c2nc3ccccc3c(=O)n2OCCOc2ccccc2)n1	TDP1 cell CPT 12µM, DT40 TDP1 no CPT 18µM
CC(C)C[C@H](NC(=O)[C@H](Cc1ccccc1)C[C@@H](O)[C@H](Cc1ccccc1)NC(=O)OC(C)(C)C)C(=O)N[C@@H](Cc1ccccc1)C(N)=O	none (no result: IL-1B inflam inh, TDP1 cell CPT, TGFb SMAD3 inh, HepG2 tox, DT40 TDP1 no CPT)
CCOC(=O)c1c(C)oc2ccc(N(C(=O)c3ccncc3)S(=O)(=O)c3ccc(Br)cc3)cc12	none (no result: IL-1B inflam inh, TDP1 cell CPT, DT40 TDP1 no CPT)
COc1ccc(CN2CCN(Cc3ccc(CO)o3)CC2CCO)cc1C (stereo not drawn)	none (no result: TDP1 inh)
CC(=O)N1CCCc2cc(S(=O)(=O)Nc3ccc(C)c(F)c3)ccc21	TDP1 cell CPT inconclusive, TGFb SMAD3 inh inconclusive, DT40 TDP1 no CPT 16µM (no result: IL-1B inflam inh)

Assay outcomes from PubChem.
